JMJD2A Tudor inh: qHTS Assay for Inhibitors of JMJD2A-Tudor Domain. 390,000 compounds, 4.4% hits. Lysine-specific demethylase 4A (Homo sapiens), O75164. AlphaScreen JMJD2A-Tudor / H3K4me3 peptide binding. Potency, µM (highest dose often 114 µM), without a hit: at the top dose activity change, negative = inhibition, most hits filed as inhibitors. AID 504339, 2011; also: potency is read from the fitted curve at half-maximal effect; % is scaled to controls: 0 for no effect and ±100 for the full control effect; nearly all actives have a fitted effect of over 50% in size
BAZ2B block: qHTS Assay for Inhibitors of BAZ2B; AlphaScreen BAZ2B-H3K14Ac peptide displacement; 360,000 compounds, 4.4% hits; Potency, µM (doses to about 114 µM), for inactives: at the top dose activity change, negative = inhibition, actives largely listed as inhibitors; also: potency is read from the fitted curve at half-maximal effect; % is scaled to controls: 0 for no effect and ±100 for the full control effect; nearly all actives have a fitted effect of over 60% in size
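Complex of BAZ2B and biotin-H3K14Ac (50 nM apiece) forms over 30 min at RT, then faces library compounds up to 110 uM for another 30 min; AlphaScreen beads added, 20 min dark incubation, luminescence read.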
G9a inh: qHTS Assay for Inhibitors of Histone Lysine Methyltransferase G9a. G9a H3K9 monomethylation, AlphaScreen, 2 h. Potency, µM (highest dose often 102 µM), for the others: at the top dose activity, negative = inhibition, hits mostly inhibitors. Histone-lysine N-methyltransferase EHMT2 (Homo sapiens), Q96KQ7. AID 504332, 2011. 350,000 compounds, 8.8% hits; also: potency is read from the fitted curve at half-maximal effect; % is scaled to controls: 0 for no effect and ±100 for the full control effect; nearly all actives have a fitted effect of over 75% in size
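Using a bead-based AlphaScreen, monomethylated H3K9 product from 2 h room-temperature reactions (G9a 20 nM, peptide 500 nM, SAM 20 uM) was detected with 0.5 ug/mL rabbit anti-H3K9me1 antibody.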
L3MBTL1 block: qHTS Assay for the Inhibitors of L3MBTL1; Lethal(3)malignant brain tumor-like protein 1 (Homo sapiens), Q9Y468; AlphaScreen L3MBTL1–H3K9me1 peptide binding; Potency, µM (top dose mostly 57.1 µM), for the others: top-dose activity, negative = inhibition, actives largely listed as inhibitors; 230,000 compounds, 0.66% hits; also: potency is read from the fitted curve at half-maximal effect; % is scaled to controls: 0 for no effect and ±100 for the full control effect; nearly all actives have a fitted effect of over 60% in size
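L3MBTL1 50 nM + b-AHA-H3(1-15)K9me1 75 nM, 30 min RT; compound added, 30 min RT; streptavidin donor/Ni-chelate acceptor beads 10 ug/mL each final, 30 min RT dark; AlphaScreen read.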
HP1b binding inh: HTS for Inhibitors of HP1-beta Chromodomain Interactions with Methylated Histone Tails | Chromobox protein homolog 1 (Homo sapiens), P83916 | AlphaScreen HP1-beta / biotin-H3K9me3 peptide binding | Potency, µM (series often up to 114 µM), for inactives: top-dose activity change, negative = inhibition, actives largely listed as inhibitors | 390,000 compounds, 0.56% hits | AID 540317, 2011; also: potency is read from the fitted curve at half-maximal effect; nearly all actives have a fitted effect of over 70% in size
Target sequence (P83916 whole entry, looked up): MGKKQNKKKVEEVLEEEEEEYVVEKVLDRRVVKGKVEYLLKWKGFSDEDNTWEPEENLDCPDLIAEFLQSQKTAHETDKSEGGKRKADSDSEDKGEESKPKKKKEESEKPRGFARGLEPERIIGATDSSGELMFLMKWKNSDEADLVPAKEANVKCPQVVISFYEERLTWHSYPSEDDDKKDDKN
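AlphaScreen: HP1-beta (50 nM) preformed 30 min with biotin-H3(1-18)K9me3 peptide (50 nM) in PBS pH 7.4, 0.01% Tween-20. Compound added for 30 min at RT, then streptavidin donor/nickel chelate acceptor beads (10 ug/mL) for 30 min.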
PI5P4Ka inh: qHTS for Inhibitors of phosphatidylinositol 5-phosphate 4-kinase (PI5P4K). PI5P4Kalpha enzyme, ADP-Glo luminescence, 60 min; stronger effect = lower value. 330,000 compounds, 1.2% hits. Phosphatidylinositol 5-phosphate 4-kinase type-2 alpha (Homo sapiens), P48426. AID 652105, 2013. max response, %; active = max response of -50% or lower; inconclusive = between -30% and -50%; inactive = -30% or higher; also: value at the top dose of about 77 µM; % is scaled to controls: 0 for no effect and ±100 for the full control effect
Target sequence (P48426 whole entry, looked up): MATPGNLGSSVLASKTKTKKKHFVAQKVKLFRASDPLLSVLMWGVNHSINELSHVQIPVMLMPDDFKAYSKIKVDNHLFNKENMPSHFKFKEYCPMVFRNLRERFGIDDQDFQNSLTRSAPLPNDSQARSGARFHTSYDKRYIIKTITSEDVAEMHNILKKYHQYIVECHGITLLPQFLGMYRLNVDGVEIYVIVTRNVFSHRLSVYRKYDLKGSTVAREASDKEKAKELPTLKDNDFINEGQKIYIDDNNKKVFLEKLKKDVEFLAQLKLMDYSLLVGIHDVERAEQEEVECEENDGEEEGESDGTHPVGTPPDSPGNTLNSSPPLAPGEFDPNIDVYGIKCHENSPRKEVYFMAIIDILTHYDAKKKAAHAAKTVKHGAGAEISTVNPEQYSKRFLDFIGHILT
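Enzyme plus substrate dispensed, test compounds pinned in, then ATP (5 microM final) added. After 60 min at RT, ADP-Glo reagent 1 for 45 min and reagent 2 for 30 min preceded luminescence imaging.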
* = called active by the depositor; ? = inconclusive; nt = no result given; [ ] = remark or other dose. In the library only some 11% were active in any assay of this set; here they are far more common. Unless noted, calls follow the shape of the dose curve; as a rule, active = well fitted inhibition curve with a large enough effect; inconclusive = small, poorly fitted or top-dose-only effect; inactive = no such curve, though single readings can be large or run the other way.

SMILES	JMJD2A Tudor inh	BAZ2B block	G9a inh	L3MBTL1 block	HP1b binding inh	PI5P4Ka inh
COc1ccccc1-c1nnc2n1N=C(C)CS2	56µM*	-3%	20µM*	1%	34%	nt
COc1ccc(C)cc1Nc1nc(N)c2ccccc2n1	-32%	-37%	?	-5%	14%	-3
O=C(c1cc(-c2cccc(O)c2)on1)N1CCN(C(c2ccccc2)c2ccccc2)CC1	?	-8%	45µM*	-11%	9%	4
CCOc1cc(/C=C\c2[nH]c(=O)[nH]c(=O)c2[N+](=O)[O-])ccc1OC(C)CC (stereo unspecified)	-31%	2%	20%[12.7 µM]	nt	-9%	nt
COc1ccccc1NS(=O)(=O)c1cc(NC(=O)c2ccncc2)ccc1N1CCOCC1	-32%	6%	?	7%	?	-27
Cc1cc(/C=C2\NC(=O)NC2=O)c(C)n1-c1ccc(N2CCOCC2)cc1	?	-33%	nt	25%	-36%	0
COc1ccc(C2=Nn3c(nnc3-c3ccccc3OC)SC2)c(OC)c1	-19%	nt	nt	nt	nt	nt
COc1ccc([C@H]2C[C@H](O)[C@@H](n3cc(-c4ccc(F)cc4)nn3)CN2Cc2cccs2)cc1	nt	nt	nt	nt	nt	26
CNC(=S)N1N=C(c2ccc(C)cc2)CC1c1ccc(OC)cc1 (stereo unspecified)	-15%	-35%	8%[0.501 µM]	-8%	31%	-7
Cc1cc(C)c(/C=C/c2onc(C)c2S(=O)(=O)N2CCC(C(=O)NCC(C)c3ccccc3)CC2)c(C)c1 (stereo unspecified)	-15%	-6%	17%[59 µM]	nt	16%[57 µM]	nt
COc1ccc2[nH]cc(CCNc3ccnc(-c4ccc(N(C)C)cc4)n3)c2c1	nt	nt	3%[0.501 µM]	nt	nt	nt
S=C(NCCCc1cnc[nH]1)NCCCN(CCc1ccccc1)c1ccc(Br)cn1	56µM*	nt	nt	nt	?	nt
COC1CC2CCC(C)[C@](O)(O2)C(=O)C(=O)N2CCCCC2C(=O)OC(C(C)CC2CCC(O)C(OC)C2)CC(=O)C(C)/C=C(/C)C(O)C(OC)C(=O)C(C)CC(C)C=CC=C/C=C\1C (stereo partly specified)	nt	nt	-4%[12.7 µM]	nt	nt	nt
CC(=O)c1ccc(-c2c(C3C4C=CCCC4(C)C(=O)N3Cc3ccccc3)ccc3ccccc23)cc1 (stereo unspecified)	-28%	nt	nt	nt	4%	nt
Cc1cc(NC(=O)CSc2nnc(-c3ccc(Br)o3)n2Cc2ccccc2)no1	-11%	-18%	-48%[59 µM]	-3%	21%	0
COc1ccc(CNC(=O)CSc2nc3ccsc3c(=O)n2Cc2ccccc2Cl)cc1	-10%	0%	8%[59 µM]	nt	17%	nt
Nc1ccc(Cc2ccc(N)c(O)c2)cc1O	40µM*	?	50µM*	-15%	?	?
O=C(Nc1cccs1)N1CCN(c2ncccn2)CC1	-10%	-6%	40µM*	nt	27%	1
COc1cc(OC)c2c(c1Cl)O[C@@]1(C2=O)[C@H](C)CC(=O)C[C@@H]1OC	nt	nt	20%[21.5 µM]	nt	nt	nt
CCCCNC(=O)C1CCN(c2nc3ccccc3nc2C(F)(F)F)CC1	3%	5%	-22%[59 µM]	nt	17%	nt
COc1ccccc1C(=O)NNc1ncc(C)s1	-19%	-31%	40µM*	3%	33%	-12
COc1ccc(C(=O)Nc2cc(C(C)=O)c(C)oc2=O)cc1	-6%	-20%	35µM*	nt	47%	5
Cc1[nH]c2ccccc2c1N=Nc1cc(C(=O)O)cc(C(=O)O)c1	-21%	?	35µM*	?	-11%	-9
O=[N+]([O-])c1cccc(-c2c[n+]3c(n2-c2ccccc2)SCC3)c1	7%	nt	0%	-3%	28%	-5
CCn1c(Cc2cccn2C)nnc1SCC(=O)c1ccc(C)cc1	?	50µM*	?	-27%	-20%	-12
SMILES	JMJD2A Tudor inh	BAZ2B block	G9a inh	L3MBTL1 block	HP1b binding inh	PI5P4Ka inh
CCC(=O)N(CCC(c1ccc(C)cc1)c1ccco1)Cc1ccco1 (stereo unspecified)	?	50µM*	?	-5%	-9%	-29
CCN(C(=O)C1CCN(S(=O)(=O)c2cc(Br)cc3c2N(C(C)=O)CC3)CC1)c1cccc(C)c1	-19%	-19%	-12%[59 µM]	nt	9%	nt
CCOc1cc(C=NN=C2c3ccccc3-c3ccccc32)ccc1O	25µM*	nt	nt	nt	50µM*	45
O=C(CCc1cn(Cc2ccc(F)cc2)c2ccccc12)NCCc1ccc(Cl)cc1	-4%	-15%	-4%[59 µM]	nt	39%	nt
COc1ccc(NC(=S)N(Cc2ccc(N(C)C)cc2)Cc2ccco2)cc1	50µM*	32µM*	?	?	?	8
Cc1c(C)n(CCN(C)C)c2ccc(C(=O)OCCN(C)C)cc12	-7%	-26%	14µM*	nt	9%	-1
Cc1ccc(N2C(=O)/C(=C\c3ccco3)SC2=S)cc1	-32%	56µM*	-6%[12.7 µM]	-13%	-15%	?
COc1ccccc1CNc1ncnc2ccc(-c3cccc(NS(C)(=O)=O)c3)cc12	nt	nt	5%[0.501 µM]	nt	nt	nt
CC(C)CC(c1nnnn1CCc1ccccc1)N1CCN(C(=O)c2ccco2)CC1 (stereo unspecified)	1%[11.4 µM]	3%	13%	-1%	-18%	-1
Cc1ccc(C)c(N2N=C(C(=O)Nc3ccccc3N3CCOCC3)CCC2=O)c1	-22%	?	-11%[59 µM]	-3%	-3%	5
CC1CN(C(=S)c2cccc([N+](=O)[O-])c2)CC(C)O1 (stereo unspecified)	?	-19%	6.3µM*	-3%	?	?
S=C(NCCCN1CCOCC1)Nc1ccc(Nc2ccccc2)cc1	-25%	?	45µM*	-15%[11.4 µM]	-11%	0
Cc1ccc(CN(Cc2cccn2-c2nnc(N3CCCC3=O)s2)C(=O)Nc2cc(C)cc(C)c2)cc1	-19%	-16%	-7%[59 µM]	nt	16%	nt
Cc1ccc(Nc2nc(C)cs2)cc1	?	-23%	35µM*	-6%	?	2
Cc1c(-c2nsc(NC(=O)c3cccs3)n2)nnn1-c1ccc(Cl)cc1	-24%	-35%	-29%[59 µM]	nt	-17%	nt
N#CC1=C(Nc2ccccc2)SC=C(c2ccccc2)N=C1N1CCOCC1	-18%	-1%	50µM*	nt	36%	1
COc1ccc(CC(=O)Oc2ccc(C)cc2Br)cc1OC	22%	50µM*	-23%	nt	?	16
CCCN(CCC)CCCNC(=S)Nc1ccc2nc(N3CCN(C)CC3)cc(C)c2c1	-27%	-25%	40µM*	nt	-3%[57 µM]	4
O=C(O)CCC(=O)Nc1ccc2c(c1)Cc1cc(NC(=O)CCC(=O)O)ccc1-2	89µM*	?	39%[0.501 µM]	nt	3%	-16

Screening results (PubChem)
